Values joined by “and” are separate entries in the source; they are usually repeats but may differ in a detail not shown here. Equal values may be shown once. Records with an inconclusive call do not appear. Active and inactive are the calls of the source. Unless noted, calls follow the shape of the dose curve; as a rule, active = well fitted curve in the direction sought with a large enough effect; inconclusive = small, poorly fitted or top-dose-only effect, or another doubt; inactive = no such curve, though single readings can be large; an effect the other way counts as inactive or inconclusive.

These results are taken from PubChem BioAssay (NCATS).

In assay [1] the target is Calcium and integrin-binding protein 1 (Homo sapiens) (UniProt Q99828). As to the kind of experiment: Primary qHTS for Identification of Calcium Integrin Binding Protein 1 (CIB1) Competitor (AID 1508620).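 Also: GST tagged CIB1 binding a fluorescein labelled alphaIIb integrin peptide tracer; top concentration of the series differs between compounds.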 In short, it runs like this:
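CIB1-GST (1 uM final) and compound incubated 15 min at room temperature before adding FITC-alphaIIb peptide tracer (100 nM final). Competition for binding read by fluorescence polarization (ex 480, em 540) after another 15 min at room temperature.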

The nature of assay [2]: qHTS to identify inhibitors of the type 1 interferon - major histocompatibility complex class I in skeletal muscle: primary screen against the NCATS Mechanism Interrogation Plate v5.0 (MIPE) Libary (AID 1347411). Also: nearly all actives have a fitted effect of over 65% in size. Also: potency is read from the fitted curve at half-maximal effect. The method in brief:
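Luminescence from HiBiT-tagged endogenous HLA-B*08:01 served as the MHC class I read-out. CRISPR-engineered C25cl48 human myoblasts received 4.0 ng/ml IFN-beta plus compound for 24 hrs, with an 11-point, 1:3 series topping at 46 uM final.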

The nature of assay [3]: Primary qHTS for inhibitors of nuclear receptor binding SET domain protein 2 (NSD2) in an isogenic RCH-ACV NSD2 p.E1099K mutant (9B) (AID 1645876). Also: nearly all actives have a fitted effect of over 70% in size. Also: potency is read from the fitted curve at half-maximal effect.
The target in assay [4] is Cytochrome P450 2C9 (Homo sapiens) (UniProt P11712). The assay can be described thus: Cytochrome P450 family 2 subfamily C member 9 (CYP2C9) small molecule antagonists: luciferase biochemical (cell-free) qHTS assay (AID 1645842; active = well fitted curve in the direction sought with a large enough effect in the repeat runs; an effect the other way counts as inactive or inconclusive; also: nearly all actives have a fitted effect of over 55% in size; also: potency is read from the fitted curve at half-maximal effect). In short, it runs like this:
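Luminescence, after 20 min with luciferin detection reagent, reflected CYP2C9 turnover during a 1 h NADPH-driven reaction at 37C. Enzyme-substrate mix contained 0.4% bovine serum albumin and was preincubated with compound 10 min at room temperature.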

The target of assay [5] is Cytochrome P450 2D6 (Homo sapiens) (UniProt P10635). As to the kind of experiment: Cytochrome P450 family 2 subfamily D member 6 (CYP2D6) small molecule antagonists: luciferase biochemical (cell-free) qHTS assay (AID 1645840; active = well fitted curve in the direction sought with a large enough effect in the repeat runs; an effect the other way counts as inactive or inconclusive; also: potency is read from the fitted curve at half-maximal effect; nearly all actives have a fitted effect of over 55% in size). In short, it runs like this:
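P450-Glo luminescent screen: recombinant CYP2D6 enzyme–proluciferin substrate mix preincubated with compound 10 min at room temperature, then NADPH regeneration added for 1 h at room temperature. Detection reagent added for 20 min; luciferin light read as relative luminescence units.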

The target in assay [6] is Cytochrome P450 3A4 (Homo sapiens) (UniProt P08684). As to the kind of experiment: Cytochrome P450 family 3 subfamily A member 4 (CYP3A4) small molecule antagonists: luciferase qHTS assay (AID 1645841; active = well fitted curve in the direction sought with a large enough effect in the repeat runs; an effect the other way counts as inactive or inconclusive; also: nearly all actives have a fitted effect of over 45% in size). In short, it runs like this:
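Luminescent CYP3A4 activity readout: compounds plus enzyme-substrate mix 10 min at room temperature, reaction started with NADPH regenerating system for 1 h, stopped with detection reagent, read after 20 min. Ketoconazole served as control.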

In assay [7] the target is Protein phosphatase 1D (Homo sapiens) (UniProt O15297). The assay can be described thus: RapidFire Mass Spectrometry qHTS Assay for Modulators of WT P53-Induced Phosphatase 1 (WIP1) (AID 1347424).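 Also: amount of dephosphorylated VEPPL-S-QETFS peptide product formed by WIP1; series mostly up to about 63 µM.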 In short, it runs like this: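 10 nM WIP1 + cpd, 1 h RT; + 2 uM VEPPL-pS-QETFS, 5 min RT; stop 0.5% formic acid; labelled product standard 1 uM; RapidFire MS. Buffer 50 mM Tris pH 7.5, 30 mM MgCl2, 1 mM TCEP.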
Sequence of Protein phosphatase 1D (Homo sapiens) (O15297 whole entry, looked up): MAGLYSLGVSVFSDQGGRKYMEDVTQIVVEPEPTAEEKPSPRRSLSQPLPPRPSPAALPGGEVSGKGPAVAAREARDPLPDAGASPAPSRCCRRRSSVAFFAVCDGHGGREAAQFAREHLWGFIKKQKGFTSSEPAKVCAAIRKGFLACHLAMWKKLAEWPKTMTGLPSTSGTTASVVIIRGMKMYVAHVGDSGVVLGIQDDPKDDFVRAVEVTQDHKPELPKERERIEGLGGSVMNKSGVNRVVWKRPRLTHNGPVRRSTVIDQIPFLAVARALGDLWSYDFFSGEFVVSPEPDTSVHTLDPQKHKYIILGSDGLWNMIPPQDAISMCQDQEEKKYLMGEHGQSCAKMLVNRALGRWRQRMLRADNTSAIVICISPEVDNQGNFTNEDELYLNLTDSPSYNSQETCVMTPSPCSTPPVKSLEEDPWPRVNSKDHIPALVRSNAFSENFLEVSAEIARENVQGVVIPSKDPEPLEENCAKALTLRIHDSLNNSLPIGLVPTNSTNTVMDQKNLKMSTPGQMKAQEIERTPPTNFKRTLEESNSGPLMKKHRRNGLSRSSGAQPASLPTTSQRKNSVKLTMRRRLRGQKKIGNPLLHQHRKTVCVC

Assay [8] has the same target. The assay can be described thus: Rhodamine-PBP qHTS Assay for Modulators of WT P53-Induced Phosphatase 1 (WIP1) (AID 1347425). In short, it runs like this: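 WIP1 (5 nM final) was preincubated with compound for 1 hour at room temperature. It then dephosphorylated 10 uM VEPPL-pS-QETFS peptide in Tris-HCl pH 7.5 with 30 mM MgCl2. Released Pi was detected by 10 uM Rh-PBP fluorescence (ex 525/em 598 nm) read at 1-min intervals for 11 min, as delta f1 - f0.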

Assay [9] in a line: Primary qHTS for inhibitors of La Crosse Virus (LACV) - induced cell death in SH-SY5Y cells (AID 1508616).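 Also: top concentration of the series differs between compounds; higher means more rescue of cells from virus-induced death.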 The method in brief: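 Protection against LACV-induced cell death is scored in SH-SY5Y cells exposed to compounds and virus (0.01 MOI) for 6 days. Data normalized to virus-infected DMSO wells and virus-free DMSO wells.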
Assay [10] can be described thus: Primary qHTS for small molecule stabilizers of the endoplasmic reticulum resident proteome: Secreted ER Calcium Modulated Protein (SERCaMP) assay (AID 1508630). The method in brief:
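GLuc-SERCaMP-expressing SH-SY5Y cells, pretreated 16 h with compound, are challenged with thapsigargin to empty ER calcium stores; after 4 h, coelenterazine is added directly to the medium and luminescence is imaged.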

Assay [11] can be described thus: A High-Content qHTS Against Drug Library for the Identification of Small Molecules that Inhibit DYT1 Early Onset Primary Dystonia-Associated Cell Pathology (AID 1645839; calls by dose curve; also: series mostly up to about 46 µM). In short, it runs like this: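 In this high-content image screen, delE TorsinA mislocalization in inducible Flp-In 293 cells is scored as %pathology, with cell count serving as the counterscreen. Compound exposure lasts 48 h under tetracycline induction in reduced-serum medium.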

For assay [12], the target named is Calcium and integrin-binding protein 1 (Homo sapiens) (UniProt Q99828). As to the kind of experiment: Confirmatory qHTS for Identification of Calcium Integrin Binding Protein 1 (CIB1) Competitor (AID 1508617). Also: potency is read from the fitted curve at half-maximal effect; nearly all actives have a fitted effect of over 65% in size. The following applies: CIB1 binding competition assay, biochemical qHTS. In short, it runs like this:
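FP competition: CIB1-GST (1 uM final) in 5 mM HEPES pH 7.4, 125 mM NaCl, 5 mM CaCl2, 0.01% Tween20 preincubated 15 min RT with compounds (up to 114 uM), then FITC-alphaIIb peptide (100 nM), 15 min RT; Ex 480/Em 540.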

Sequence of Cytochrome P450 2C9 (Homo sapiens) (P11712 whole entry, looked up): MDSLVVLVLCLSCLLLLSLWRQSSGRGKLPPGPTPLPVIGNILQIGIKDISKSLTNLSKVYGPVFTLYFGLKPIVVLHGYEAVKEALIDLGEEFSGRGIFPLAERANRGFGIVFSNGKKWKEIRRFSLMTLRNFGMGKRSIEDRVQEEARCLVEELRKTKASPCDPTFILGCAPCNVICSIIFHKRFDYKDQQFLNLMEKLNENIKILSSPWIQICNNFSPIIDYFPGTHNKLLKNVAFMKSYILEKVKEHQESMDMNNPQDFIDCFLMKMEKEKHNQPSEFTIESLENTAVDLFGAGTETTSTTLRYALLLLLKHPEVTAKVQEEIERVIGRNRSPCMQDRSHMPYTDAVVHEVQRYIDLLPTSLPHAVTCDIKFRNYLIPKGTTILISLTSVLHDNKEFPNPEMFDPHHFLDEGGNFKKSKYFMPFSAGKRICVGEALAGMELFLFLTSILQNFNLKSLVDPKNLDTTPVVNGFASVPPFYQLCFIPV
Sequence of Calcium and integrin-binding protein 1 (Homo sapiens) (Q99828 whole entry, looked up): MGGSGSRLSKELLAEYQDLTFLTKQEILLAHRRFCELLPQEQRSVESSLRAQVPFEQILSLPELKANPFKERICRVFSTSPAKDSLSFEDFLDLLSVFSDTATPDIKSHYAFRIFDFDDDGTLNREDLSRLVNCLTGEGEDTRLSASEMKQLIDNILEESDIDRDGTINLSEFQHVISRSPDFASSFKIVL
Sequence of Cytochrome P450 2D6 (Homo sapiens) (P10635 whole entry, looked up): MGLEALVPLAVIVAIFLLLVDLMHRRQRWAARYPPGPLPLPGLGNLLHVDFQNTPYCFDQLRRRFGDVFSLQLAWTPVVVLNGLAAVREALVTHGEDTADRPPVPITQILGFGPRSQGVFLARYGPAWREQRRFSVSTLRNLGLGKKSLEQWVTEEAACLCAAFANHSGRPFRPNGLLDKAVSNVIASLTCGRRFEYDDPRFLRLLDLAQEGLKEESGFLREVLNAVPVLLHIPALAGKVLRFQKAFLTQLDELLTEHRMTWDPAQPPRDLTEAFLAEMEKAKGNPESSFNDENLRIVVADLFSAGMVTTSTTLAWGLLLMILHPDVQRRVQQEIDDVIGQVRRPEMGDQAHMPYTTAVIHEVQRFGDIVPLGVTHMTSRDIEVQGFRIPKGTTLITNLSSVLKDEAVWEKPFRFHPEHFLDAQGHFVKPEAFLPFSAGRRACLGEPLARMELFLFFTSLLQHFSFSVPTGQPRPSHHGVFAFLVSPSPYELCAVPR
Sequence of Cytochrome P450 3A4 (Homo sapiens) (P08684 whole entry, looked up): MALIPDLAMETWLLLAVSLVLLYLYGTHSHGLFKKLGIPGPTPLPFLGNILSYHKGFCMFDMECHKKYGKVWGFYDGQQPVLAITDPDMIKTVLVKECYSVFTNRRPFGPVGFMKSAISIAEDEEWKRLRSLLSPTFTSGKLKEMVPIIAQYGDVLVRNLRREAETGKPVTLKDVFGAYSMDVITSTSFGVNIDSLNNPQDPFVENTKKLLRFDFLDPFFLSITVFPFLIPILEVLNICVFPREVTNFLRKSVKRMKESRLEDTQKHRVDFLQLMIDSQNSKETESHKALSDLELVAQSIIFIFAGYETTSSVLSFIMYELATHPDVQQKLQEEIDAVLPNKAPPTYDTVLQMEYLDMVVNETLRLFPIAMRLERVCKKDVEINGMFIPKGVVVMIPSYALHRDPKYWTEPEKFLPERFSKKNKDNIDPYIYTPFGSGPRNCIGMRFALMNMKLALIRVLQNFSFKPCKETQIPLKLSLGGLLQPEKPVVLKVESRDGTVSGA

For the compound `CO[C@H]1C[C@@H]2CC[C@@H](C)[C@@](O)(O2)C(=O)C(=O)N2CCCC[C@H]2C(=O)O[C@H]([C@H](C)C[C@@H]2CC[C@H](n3cnnn3)[C@H](OC)C2)CC(=O)[C@H](C)/C=C(\C)[C@@H](O)[C@@H](OC)C(=O)[C@H](C)C[C@H](C)/C=C/C=C/C=C/1C`, the Potency entry in assay [1] was “inactive”.
On the same count and under the same terms, the result for `C=C1C(OC2OCC(O)C(O)C2O)CC2C(C)(C)C(O)CCC2(C)C1CC/C(C)=C\CO` (configuration not stated) reads “inactive”; that for `CC(C)[N+]1(C)C2CCC1CC(OC(=O)C(CO)c1ccccc1)C2` (configuration not stated), “inactive”.
For `Cc1[nH]nc(C(F)(F)F)c1Cc1sc2c(c1C(=O)N1C[C@](C)(O)CO1)c(=O)n(C)c(=O)n2C(C)C`, the Potency result in assay [2], in assay [1] and in assay [3] was “inactive” in each case.
Take `O=C(O)c1ccc(CN2CCC(CN[C@@H]3C[C@H]3c3ccccc3)CC2)cc1`: the Potency entry in [2], in [1] and in assay [3] was “inactive” throughout.
Take `COCCOc1cnc2ccn([C@H](C)c3nnc4c(F)cc(-c5cnn(C)c5)cn34)c(=O)c2c1`: the Potency result in assay [2], in assay [1] and in assay [3] was “inactive” each time.
For `C[C@H](Nc1ncnc2nc[nH]c12)c1cc2ccc(F)cc2nc1-c1ccccn1`, the Potency result in assay [2] and in assay [1] was “inactive” in each case. Also, the Potency in assay [3] was 833 nM (active).
For the compound `CN1CCN(c2ccc(C(=O)Nc3n[nH]c4ccc(Cc5cc(F)cc(F)c5)cc34)c(NC3CCOCC3)c2)CC1`, the Potency was 16.5 µM (active) in [2]; 3.25 µM (active) and 4.68 µM (active) and 6.51 µM (active) in assay [3]. The Potency entry in assay [1] was “inactive”.
Regarding `CCOc1cc(C(=O)N2CCC(N3CCN(C)CC3)CC2)ccc1Nc1ncc2c(n1)N(C1CCCC1)c1ccccc1C(=O)N2C`, the Potency is 23.4 µM (active) in assay [2]; 1.15 µM (active) and 1.86 µM (active) in assay [3]. Further, the Potency result in assay [4] was “inactive”.
In the case of `CC(C)N(CCCCOCC(=O)NS(C)(=O)=O)c1cnc(-c2ccccc2)c(-c2ccccc2)n1`, in [1], the Potency result is “inactive”.
For the compound `O=C(NOCC(O)CO)c1ccc(F)c(F)c1Nc1ccc(I)cc1F` (configuration not stated), the Potency result in [2], in [1] and in assay [3] was “inactive” throughout.
For the compound `CO[C@H]1O[C@@H]2O[C@]3(C)CC[C@H]4[C@H](C)CC[C@@H]([C@H]1C)[C@@]24OO3`, the Potency result in assay [1] is “inactive”.
Take `Cc1nc([C@](C)(O)CO)sc1-c1cnc(N)c(O[C@H](C)c2cc(F)ccc2-n2nccn2)c1`: the Potency result in assay [2] and in assay [1] was “inactive” each time. Besides, in [3], the Potency is 8330 nM (active).
In the case of `CN1CCN(C2CCC(n3cc(-c4ccc(Oc5ccccc5)cc4)c4c(N)ncnc43)CC2)CC1` (configuration not stated), the Potency in [2] was 11.7 µM (active); in assay [5], 12 µM (active); in assay [3] it was 20.5 nM (active) and 74.2 nM (active). Besides, the Potency entry in assay [6] and in [4] was “inactive” in each case.
On to `Nc1ccc(/C=C/C(=O)NCc2cc3cc(-c4ccc(C(=O)N5CCC(F)(F)CC5)cc4)cc(-c4ccc(F)cc4)c3o2)cn1`, for which the Potency result in assay [2] and in assay [1] was “inactive” throughout. The Potency in assay [3] is 235 nM (active) and 231 nM (active).
For `CCC(C(=O)O)c1ccc(N2Cc3ccccc3C2=O)cc1` (configuration not stated), the Potency result in assay [7], in [1], in assay [11], in assay [4] and in assay [3] was “inactive” in each case. In addition, the compound was called inactive in assay [8], in assay [9] and in assay [10].
In the case of `C[C@H]1[C@H](O)O[C@@H]2O[C@@]3(C)CC[C@H]4[C@H](C)CC[C@@H]1[C@@]24OO3`, the Potency result in assay [2] and in assay [1] was “inactive” throughout. For the same compound, the Potency in assay [3] is 1180 nM (active).
As to `CC(C)(C)C(=O)CN1C(=O)[C@H](NC(=O)Nc2cccc(C(=O)O)c2)CN(C2CCCCC2)c2ccccc21`, the Potency result in [2], in [1] and in assay [3] was “inactive” throughout.
Take `Cc1ccc([N+](=O)[O-])cc1S(=O)(=O)N(C)/N=C/c1cnc2ccc(Br)cn12`: the Potency in [2] is 0.104 µM (active); in assay [3] it was 12.9 nM (active) and 93.4 nM (active). In addition, in [1], the Potency entry was “inactive”.
As to `CC[C@H](NC(=O)[C@H](CS(=O)(=O)CC1CC1)N[C@@H](c1ccc(F)cc1)C(F)(F)F)C(=O)C(=O)NC1CC1`, the Potency entry in [2], in [1] and in assay [3] was “inactive” in each case.
Regarding `CCN(CC)CCN(Cc1ccc(-c2ccc(C(F)(F)F)cc2)cc1)C(=O)Cn1c(SCc2ccc(F)cc2)nc(=O)c2c1CCC2`, the Potency in [12] was 35.5 µM (active); in assay [5] it was 9.52 µM (active); in assay [4], 23.9 µM (active); in assay [3] it was 2900 nM (active).
Take `c1cc(Nc2cc(C3CC3)[nH]n2)nc(Nc2ccc3nc[nH]c3c2)n1`: the Potency in assay [2] was 1.31 µM (active); in [4] it was 9.52 µM (active); in assay [3] it was 417 nM (active). For the same compound, the Potency result in [1] was “inactive”.
For the compound `Cc1cc(Nc2nc(NC(C)c3ncc(F)cn3)ncc2Cl)n[nH]1` (configuration not stated), in [1], the Potency result is “inactive”.
With `CC(C)c1c2cc(-c3ccnc(NC4CCC(NC5CCOCC5)CC4)n3)ccc2nn1C` (configuration not stated), the Potency in assay [2] is 0.104 µM (active); in assay [3], 163 nM (active) and 148 nM (active). The Potency entry in assay [1] was “inactive”.
For the compound `Cc1cc(O)c(-c2ccc([C@@H](C)CN(C)C)cc2)c2c1[nH]c(=O)c1sccc12`, the Potency in assay [2] is 0.104 µM (active); in assay [3] it was 74.2 nM (active). In addition, in assay [1], the Potency result is “inactive”.
